The entries come from a sample that favours hits as a whole.
Dicer inh – blocks human Dicer maturation of pre-miR-21; z-score at 25 µM; Q9UPY3; AID 1347074; cat-ELCCA pre-miR-21 Dicer processing, chemiluminescence; stronger effect = higher value; actives 6% (n = 47,000); in the data active means z-score above about 3, passing the limit was not always enough;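 further: plate controls were vehicle for no effect and no enzyme for full effect; higher signal means more uncleaved substrate so more Dicer inhibition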
Numbers without * were called inactive.

SMILES | Dicer inh
Cc1cccc(NC(=O)/C=C/C(=O)O)c1 | -0.11
O=C(CC1(O)C(=O)Nc2ccc(Br)cc21)c1ccc2ccccc2c1 (stereo not drawn) | -0.36
C=CCOc1ccc(C2c3c(oc4ccccc4c3=O)C(=O)N2Cc2ccc3c(c2)OCO3)cc1OC (stereo not drawn) | 0.4
Cc1nc(Nc2nc3ccccc3o2)nc(-c2ccccc2)c1C#N | -0.7
Cc1ccc(I)c(C(=O)OCC(=O)c2ccc(Br)cc2)c1 | 1.2
CC1(C)Cc2c(c(N3CCOCC3)nc3sc4c(=O)n(-c5ccc(Cl)cc5)cnc4c23)CO1 | 0.66
COC(=O)C1CC2CC(CC(C(=O)OC)C23SCCS3)C1=O (stereo not drawn) | -1.1
COC(=O)c1sc(N2C(=O)C(=O)/C(=C(/O)c3ccc(Cl)cc3)C2c2ccc(C)cc2)nc1C (stereo not drawn) | -0.18
CCCC(=O)N(c1ccc2oc(=O)sc2c1)S(=O)(=O)c1ccc(F)cc1 | -1.6
N#Cc1ccc(CN2C(=O)CSC2=S)cc1 | 2.3
Cc1cccc(-c2nnc(N)s2)c1 | 4.4*
Cc1cc2nc3c(c(C(F)(F)F)n2n1)CCc1ccccc1-3 | -1.6
Cc1ccccc1NC(=S)N1CCCCC1C (stereo not drawn) | 3.4*
CN=C(N)NCCC[C@H](N)C(=O)O | 0.12
Clc1ccc2c(c1)N=C(N1CCNCC1)c1ccccc1N2 | 4*
COc1ccc(NC(=O)c2cc3n(n2)C(C(F)(F)F)CC(c2ccco2)N3)cc1 (stereo not drawn) | -1.3
Cn1nc(-c2ccccc2)cc1NC(=O)Nc1ccc(OCc2ccccc2)cc1 | 0.53
CCOc1ccc(C2c3c(oc4ccc(F)cc4c3=O)C(=O)N2Cc2ccc3c(c2)OCO3)cc1 (stereo not drawn) | 0.97
COc1cccc(C2C3=C(Nc4c2c(=O)[nH]c(=O)n4C)c2ccccc2C3=O)c1 (stereo not drawn) | -1.3
Cc1cc(C(F)(F)F)n2nc(C)c(C#N)c2n1 | 0.55
CS/C(N)=N/N=C(\C)c1ccc(Br)cc1 | -0.84
c1ccc2c(c1)c1ccccc1n2CN1CCCCC1 | 0.24
Cc1nn(Cc2n[nH]c(=S)n2C)c(C)c1[N+](=O)[O-] | 0.04
CCN(CC)CCn1c(NCc2ccc(N(C)C)cc2)nc2ccccc21 | 4.4*
CC(C)OC(=O)c1cnn2c(C(F)(F)F)cc(-c3ccc(F)cc3)nc12 | 4.7*
SMILES | Dicer inh
Cc1c2occ(-c3ccc4c(c3)OCO4)c2cc2c1oc(=O)c1ccccc12 | 0.19
C=CCSc1nnc2c(n1)OC(c1ccc(OC)cc1OC)Nc1ccccc1-2 (stereo not drawn) | -0.98
CC1CCc2c(sc(NC(=O)c3ccco3)c2C(=O)N2CCOCC2)C1 (stereo not drawn) | 3*
O=C(Oc1c(-c2ccccc2)c(=O)n2c3c(cccc13)CC2)c1cccs1 | 4*
O=C(Cn1nc2sc3ccccc3n2c(=O)c1=O)NC(=O)Nc1ccccc1 | -0.18
Cc1c(CC(=S)N2CCOCC2)sc2ccccc12 | -0.68
Cc1cccc(CNCc2ccc3c(c2)OCO3)c1 | 0.66
C=CCOc1ccc2[nH]c(C)c(C(=O)OCC)c2c1 | -0.95
Cn1c(=O)[nH]c(=O)c2c1nc1n(-c3ccccc3)c(-c3ccccc3)cn21 | -0.35
CCCCC1(O)C(=O)c2ccccc2N(c2ccccc2)C1=O (stereo not drawn) | 1.6
CCc1c(C)sc(NC(=O)c2cc3n(n2)C(C(F)(F)F)CC(c2ccco2)N3)c1C#N (stereo not drawn) | 4*
Cc1cc(C)c(N2C(N)=NC(N)=NC2(C)C)c(C)c1 | 0.39
CC(=O)Nc1ccc(S(=O)(=O)Nc2ccccc2N2CCOCC2)cc1Cl | 2.2
CSC1=C(C#N)C(c2ccccc2Cl)CC(=O)N1 (stereo not drawn) | -0.03
Cc1cc2n(n1)C(c1cc(Br)ccc1O)Nc1c(C)cccc1-2 (stereo not drawn) | 8.7
COC(=O)c1ccc(Cn2c(C)cc(C)[n+]2C)o1 | 2.9
CCSc1ccc(/C(N)=N/OC(=O)C(C)(C)C)cn1 | -0.49
Cc1nc(-c2ccccc2)c2c(=O)cc(-c3ccccc3)[nH]c2n1 | 1.8
c1ccc(CN2CCN(Cc3ccccn3)CC2)cc1 | 0.53
O=C1C2C3C=CC(C3)C2C(=O)N1c1nccs1 (stereo not drawn) | 0.34
O=C(Nc1ccc(Cl)cc1)Sc1ccccc1Cl | -0.51
COCCn1c2c(c(=O)[nH]c1=O)C(c1cccc3ccccc13)C1=C(N2)c2ccccc2C1=O (stereo not drawn) | 0.43
Cc1ccc2nc(NC3=NCN(Cc4ccc5c(c4)OCO5)CN3)nc(C)c2c1 | 0.55
CC(C)COC(=O)CSc1nc(N2CCOCC2)c2c(c1C#N)CC(C)(C)OC2 | 1.7
N#CC(=C1SCCS1)S(=O)(=O)c1ccc(Cl)cc1 | -0.22
SMILES | Dicer inh
CCCCC(=O)N(c1ccc2oc(=O)sc2c1)S(=O)(=O)c1cccs1 | -3.9
COc1ccc(-c2noc(/C=C/c3ccccc3Cl)n2)cc1OC | 0.46
CC(C)CC(=O)Nc1sc2c(c1C(N)=O)CCCC2 | -1.4
COc1ccc(CCNc2oc(COc3ccccc3)nc2C#N)cc1OC | -1.6
O=C1CCC(c2ccccc2)C(O)=C1C=Nc1ccc(Cl)cc1 (stereo not drawn) | 1.6
CCOc1ccc(Cl)cc1S(=O)(=O)NCc1ccccn1 | 0.45
Cc1sc(NC(=O)CN2CCc3ccccc32)c(C#N)c1C | 0.56
CCOC(=O)N/N=C(\Cc1ccccc1)c1ccccc1 | 0.39
CCCCCc1c(C)nc2c(-c3ccccc3)c(C)[nH]n2c1=O | -0.7
CC(=O)Nc1ccc2nc(NC(C)=O)sc2c1 | 3.2*
CC(C)Oc1ccc(C2CC(=O)N(c3ccc(C(=O)O)cc3)C2=O)cc1 (stereo not drawn) | 4.8*
COc1cccc(-c2nc(-c3ccccc3)no2)c1 | 3.2
O=C(NCc1ccco1)C1Sc2nnc(-c3ccccc3)n2NC1c1ccc(F)cc1 (stereo not drawn) | 0.08
O=C(Nc1cccc(O)c1)c1cc2nc(-c3cccs3)cc(C(F)(F)F)n2n1 | 0.32
O=[N+]([O-])c1cccc(Cl)c1Oc1ccccc1 | 0.2
CCOC(=O)Cc1csc(NC(=O)Nc2cc(Cl)ccc2OC)n1 | 0.77
CCc1n(CC(O)COc2cccc(OC)c2)c2ccccc2[n+]1C (stereo not drawn) | 0.77
CSCCn1c(-c2ccccc2)cc(C(=O)NCc2ccco2)c1C | 0.87
O=C(Cn1c(NCCO)nc2ccccc21)c1cccc2ccccc12 | 4.2*
O=C(NNC(=O)Nc1ccc(OC(F)(F)F)cc1)Nc1ccc(OC(F)(F)F)cc1 | 0.17
CN(C)/C=C/C=C1\c2ccccc2-c2ccc([N+](=O)[O-])cc21 | -1
CN1C(=O)C(O)(CC(=O)c2ccccc2)c2ccccc21 (stereo not drawn) | 2
O=c1[nH]c2sc(-c3ccccc3)cc2c(=O)n1-c1cccc(Cl)c1 | 4.4*
CN(C(=O)Cn1c(-c2nonc2N)nc2ccccc21)c1ccccc1 | 4.1*
Fc1ccccc1Nc1nc(-c2ccccn2)cs1 | 1.7
Cc1cc(C)c(C)c(S(=O)(=O)Nc2ccc3oc(=O)sc3c2)c1C | 4.3*
O=c1oc2ccccc2n1Cc1cccc(Cl)c1 | 0.02
O=C(O)CC1SC(c2cccc(Cl)c2)=NC1=O (stereo not drawn) | 0.84
COc1nc2c(c(-c3ccc(C(F)(F)F)cc3)c1C#N)CCc1ccccc1-2 | -1.8
Cc1ccc(OCC(O)CN2C(=O)NC(C)(C)C2=O)cc1C (stereo not drawn) | 0.02

Screening data: PubChem BioAssay, Center for Chemical Genomics, University of Michigan
